About 8,800 targets were measured; listed, in parts, are those with a hit and a random draw of the rest. About 0.5% of all pairs of compound and target were hits. Unmarked numbers belong to inactive results.
Key:
Assay in all cases: log2 fold change, soluble protein after heating vs DMSO (PISA); higher = thermal stabilisation; K562 lysate, 10 uM; active = over 0.2 and 3.5 SD of the protein, either way, in both replicates (recomputed)
[1] = compound: CS(=O)(=O)CCNCc1ccc(-c2ccc3ncnc(Nc4ccc(OCc5cccc(F)c5)c(Cl)c4)c3c2)o1 [lapatinib]
Method in brief: (§1)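 Log-two fold change in thermal stability relative to solvent controls is reported from duplicates. For each sample, crude K562 extract from dounce-homogenised pellets in PBS pH 7.4 with 1 mM MgCl2, at 1 mg/mL protein, was treated with 10 μM compound for 30 min. Aliquots heated for 3 min across 48°C-58°C were pooled, brought to 0.5% NP-40 at 4°C and cleared at 21,000xg for 90 min. The supernatant was quantified by TMTpro 16plex LC-MS/MS with channel sums equalised.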

[2] = compound: CS(=O)(=O)N1CCN(Cc2cc3nc(-c4cccc5[nH]ncc45)nc(N4CCOCC4)c3s2)CC1 [pictilisib]
Method in brief: as §1

[3] = compound: C[C@@H](Oc1cc(-c2cnn(C3CCNCC3)c2)cnc1N)c1c(Cl)ccc(F)c1Cl [crizotinib]
Method in brief: as §1

[4] = compound: C[C@H](C1=CC=C(C=C1)C(=O)NC2=C3C=CNC3=NC=C2)N
Method in brief: as §1

[5] = compound: C[C@H](Nc1ncnc2nc[nH]c12)c1cc2cccc(Cl)c2c(=O)n1-c1ccccc1 [duvelisib]
Method in brief: as §1

[6] = compound: Cc1cc(Nc2cc(CN3CCOCC3)c3nc(C)c(Cc4ccc(Cl)cc4F)n3n2)n[nH]1 [gandotinib]
Method in brief: as §1

[7] = compound: Cc1cc(Nc2cc(N3CCN(C)CC3)nc(Sc3ccc(NC(=O)C4CC4)cc3)n2)n[nH]1 [tozasertib]
Method in brief: as §1

[8] = compound: Cc1ccc(-n2nc(C(C)(C)C)cc2NC(=O)Nc2ccc(OCCN3CCOCC3)c3ccccc23)cc1 [doramapimod]
Method in brief: as §1

[9] = compound: Cc1ccc(NC(=O)c2ccc(CN3CC[C@H](N(C)C)C3)c(C(F)(F)F)c2)cc1Nc1nccc(-c2cncnc2)n1 [bafetinib]
Method in brief: as §1

[10] = compound: Cc1cccc(CC(=O)N2CCc3c2ccc(-c2cn(C)c4ncnc(N)c24)c3F)n1
Method in brief: as §1

[11] = compound: Cc1cn(-c2cc(NC(=O)c3ccc(C)c(Nc4nccc(-c5cccnc5)n4)c3)cc(C(F)(F)F)c2)cn1 [nilotinib]
Method in brief: as §1

[12] = compound: Cc1nc(Nc2n[nH]c3c2CN(C(=O)N[C@H](CN(C)C)c2ccccc2)C3(C)C)c2sccc2n1
Method in brief: as §1

[13] = compound: Cc1nc(Nc2ncc(C(=O)Nc3c(C)cccc3Cl)s2)cc(N2CCN(CCO)CC2)n1 [dasatinib]
Method in brief: as §1

[14] = compound: Cc1ncc(-c2ccnc(Nc3ccc(S(C)(=O)=O)cc3)n2)n1C(C)C
Method in brief: as §1

[15] = compound: Cn1cc(-c2ccc3c(c2)CCN3C(=O)Cc2cccc(C(F)(F)F)c2)c2c(N)ncnc21
Method in brief: as §1

[16] = compound: Cn1cc(CNCC2CCN(c3ncc(C(=O)NO)cn3)CC2)c2ccccc21 [quisinostat]
Method in brief: as §1

[17] = compound: Cn1cncc1[C@@](N)(c1ccc(Cl)cc1)c1ccc2c(c1)c(-c1cccc(Cl)c1)cc(=O)n2C [tipifarnib]
Method in brief: as §1

[18] = compound: NC(=O)Nc1cc(-c2cccc(F)c2)sc1C(=O)N[C@H]1CCCNC1
Method in brief: as §1

[19] = compound: NC(=O)c1cnc(N[C@@H]2CCCC[C@@H]2N)nc1Nc1cccc(-n2nccn2)c1
Method in brief: as §1

[20] = compound: NC1(c2ccc(-c3nc4ccn5c(=O)[nH]nc5c4cc3-c3ccccc3)cc2)CCC1
Method in brief: as §1

Chain of UniProt Q9H9E3 (Q9H9E3 whole entry, looked up): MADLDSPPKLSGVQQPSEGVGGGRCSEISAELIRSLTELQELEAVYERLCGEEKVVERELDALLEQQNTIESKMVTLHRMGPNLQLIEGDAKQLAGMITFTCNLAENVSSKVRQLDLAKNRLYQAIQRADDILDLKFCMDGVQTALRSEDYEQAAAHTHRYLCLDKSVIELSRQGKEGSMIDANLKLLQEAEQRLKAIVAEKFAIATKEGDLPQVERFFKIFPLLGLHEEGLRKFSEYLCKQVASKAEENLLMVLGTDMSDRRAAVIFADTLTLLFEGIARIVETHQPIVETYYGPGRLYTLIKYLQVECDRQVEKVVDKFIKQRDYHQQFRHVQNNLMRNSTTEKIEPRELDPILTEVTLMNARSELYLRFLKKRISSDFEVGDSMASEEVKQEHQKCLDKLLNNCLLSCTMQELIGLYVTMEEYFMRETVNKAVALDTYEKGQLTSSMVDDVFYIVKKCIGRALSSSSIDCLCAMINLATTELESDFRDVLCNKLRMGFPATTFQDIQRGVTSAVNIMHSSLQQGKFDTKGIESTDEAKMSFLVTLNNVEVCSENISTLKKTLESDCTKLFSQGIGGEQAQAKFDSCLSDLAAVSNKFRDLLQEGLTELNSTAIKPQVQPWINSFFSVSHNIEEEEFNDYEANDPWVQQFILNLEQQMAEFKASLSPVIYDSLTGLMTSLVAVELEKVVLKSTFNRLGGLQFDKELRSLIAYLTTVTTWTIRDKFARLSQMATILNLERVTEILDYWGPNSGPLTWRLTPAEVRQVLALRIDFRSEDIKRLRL
Chain of UniProt Q15398 (Q15398 whole entry, looked up): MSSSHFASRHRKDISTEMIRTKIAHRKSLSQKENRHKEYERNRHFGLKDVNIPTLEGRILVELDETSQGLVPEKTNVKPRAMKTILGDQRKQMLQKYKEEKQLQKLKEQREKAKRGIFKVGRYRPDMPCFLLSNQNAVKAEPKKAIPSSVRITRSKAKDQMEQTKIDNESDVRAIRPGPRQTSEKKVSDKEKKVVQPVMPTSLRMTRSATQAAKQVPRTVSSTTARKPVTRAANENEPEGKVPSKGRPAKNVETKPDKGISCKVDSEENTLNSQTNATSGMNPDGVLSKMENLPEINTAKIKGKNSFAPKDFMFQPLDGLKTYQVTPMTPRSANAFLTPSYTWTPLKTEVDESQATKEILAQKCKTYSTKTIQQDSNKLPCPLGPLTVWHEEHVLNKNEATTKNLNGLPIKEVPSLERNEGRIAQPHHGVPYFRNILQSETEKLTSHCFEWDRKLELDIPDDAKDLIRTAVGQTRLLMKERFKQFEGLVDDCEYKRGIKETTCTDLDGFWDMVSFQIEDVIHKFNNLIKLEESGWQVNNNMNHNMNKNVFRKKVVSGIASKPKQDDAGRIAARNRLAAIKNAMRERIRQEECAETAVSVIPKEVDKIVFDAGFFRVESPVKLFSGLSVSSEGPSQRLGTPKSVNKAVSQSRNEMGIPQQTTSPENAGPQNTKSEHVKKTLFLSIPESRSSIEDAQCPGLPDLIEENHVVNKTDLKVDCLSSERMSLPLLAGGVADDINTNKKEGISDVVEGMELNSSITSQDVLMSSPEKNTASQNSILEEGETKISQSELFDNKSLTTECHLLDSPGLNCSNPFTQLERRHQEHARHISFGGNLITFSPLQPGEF
Chain of UniProt P49674 (P49674 whole entry, looked up): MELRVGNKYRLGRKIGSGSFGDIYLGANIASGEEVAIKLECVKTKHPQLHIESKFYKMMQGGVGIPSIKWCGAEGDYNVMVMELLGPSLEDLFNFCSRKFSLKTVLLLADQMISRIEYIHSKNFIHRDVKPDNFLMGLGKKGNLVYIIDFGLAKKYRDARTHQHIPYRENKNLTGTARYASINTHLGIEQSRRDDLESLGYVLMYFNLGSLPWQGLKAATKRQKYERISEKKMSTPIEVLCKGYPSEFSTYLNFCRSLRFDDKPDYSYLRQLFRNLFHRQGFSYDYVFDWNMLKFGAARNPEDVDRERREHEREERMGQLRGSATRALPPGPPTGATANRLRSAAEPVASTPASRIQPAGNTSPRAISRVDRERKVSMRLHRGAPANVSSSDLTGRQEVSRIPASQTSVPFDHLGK
Chain of UniProt P17812 (P17812 whole entry, looked up): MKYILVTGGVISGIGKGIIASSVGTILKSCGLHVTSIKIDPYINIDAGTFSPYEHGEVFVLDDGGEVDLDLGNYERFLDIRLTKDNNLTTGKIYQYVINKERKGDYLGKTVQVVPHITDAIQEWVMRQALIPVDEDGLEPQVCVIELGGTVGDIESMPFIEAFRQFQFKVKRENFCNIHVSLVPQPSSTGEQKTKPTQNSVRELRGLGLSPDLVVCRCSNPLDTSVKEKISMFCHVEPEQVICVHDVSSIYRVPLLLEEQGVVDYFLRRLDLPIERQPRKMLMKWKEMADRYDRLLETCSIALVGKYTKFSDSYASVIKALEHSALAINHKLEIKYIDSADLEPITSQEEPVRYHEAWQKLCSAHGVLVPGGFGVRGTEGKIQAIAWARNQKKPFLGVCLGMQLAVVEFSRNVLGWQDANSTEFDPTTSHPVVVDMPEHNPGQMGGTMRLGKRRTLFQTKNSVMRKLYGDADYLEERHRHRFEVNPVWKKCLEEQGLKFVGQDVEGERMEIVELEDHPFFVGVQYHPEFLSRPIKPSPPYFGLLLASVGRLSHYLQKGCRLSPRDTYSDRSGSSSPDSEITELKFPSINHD
Chain of UniProt P48729 (P48729 whole entry, looked up): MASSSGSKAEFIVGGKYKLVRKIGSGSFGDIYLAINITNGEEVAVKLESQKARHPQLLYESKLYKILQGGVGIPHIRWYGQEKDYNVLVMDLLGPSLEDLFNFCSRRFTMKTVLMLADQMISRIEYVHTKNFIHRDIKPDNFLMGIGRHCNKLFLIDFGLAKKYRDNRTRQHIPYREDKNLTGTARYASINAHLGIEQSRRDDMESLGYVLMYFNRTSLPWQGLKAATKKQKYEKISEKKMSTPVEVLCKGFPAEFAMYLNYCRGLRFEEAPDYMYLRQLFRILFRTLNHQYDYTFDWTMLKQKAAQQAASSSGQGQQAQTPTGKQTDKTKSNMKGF
Chain of UniProt Q13057 (Q13057 whole entry, looked up): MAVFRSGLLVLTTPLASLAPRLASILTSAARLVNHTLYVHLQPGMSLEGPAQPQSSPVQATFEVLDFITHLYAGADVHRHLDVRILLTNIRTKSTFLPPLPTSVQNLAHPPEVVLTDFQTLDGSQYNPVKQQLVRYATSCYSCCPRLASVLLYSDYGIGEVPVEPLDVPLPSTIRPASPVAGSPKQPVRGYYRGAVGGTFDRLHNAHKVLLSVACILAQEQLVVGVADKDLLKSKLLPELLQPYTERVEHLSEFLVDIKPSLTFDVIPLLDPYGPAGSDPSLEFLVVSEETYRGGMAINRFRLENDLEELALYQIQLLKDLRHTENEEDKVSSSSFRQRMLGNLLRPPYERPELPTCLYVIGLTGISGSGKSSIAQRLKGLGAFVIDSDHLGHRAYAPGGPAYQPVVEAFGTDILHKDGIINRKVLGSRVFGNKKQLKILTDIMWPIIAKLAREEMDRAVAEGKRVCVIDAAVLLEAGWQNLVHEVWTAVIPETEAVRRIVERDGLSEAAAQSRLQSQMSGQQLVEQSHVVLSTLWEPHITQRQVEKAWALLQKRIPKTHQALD
Chain of UniProt Q96LJ7 (Q96LJ7 whole entry, looked up): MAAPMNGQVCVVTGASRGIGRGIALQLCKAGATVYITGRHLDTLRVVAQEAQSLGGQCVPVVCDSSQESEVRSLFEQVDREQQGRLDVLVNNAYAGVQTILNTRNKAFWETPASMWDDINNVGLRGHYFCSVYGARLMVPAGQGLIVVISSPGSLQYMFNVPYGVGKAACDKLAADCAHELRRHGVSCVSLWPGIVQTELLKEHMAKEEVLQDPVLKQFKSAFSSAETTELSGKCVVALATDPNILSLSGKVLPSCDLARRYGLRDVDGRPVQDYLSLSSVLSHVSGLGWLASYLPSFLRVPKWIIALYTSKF
Chain of UniProt P57737 (P57737 whole entry, looked up): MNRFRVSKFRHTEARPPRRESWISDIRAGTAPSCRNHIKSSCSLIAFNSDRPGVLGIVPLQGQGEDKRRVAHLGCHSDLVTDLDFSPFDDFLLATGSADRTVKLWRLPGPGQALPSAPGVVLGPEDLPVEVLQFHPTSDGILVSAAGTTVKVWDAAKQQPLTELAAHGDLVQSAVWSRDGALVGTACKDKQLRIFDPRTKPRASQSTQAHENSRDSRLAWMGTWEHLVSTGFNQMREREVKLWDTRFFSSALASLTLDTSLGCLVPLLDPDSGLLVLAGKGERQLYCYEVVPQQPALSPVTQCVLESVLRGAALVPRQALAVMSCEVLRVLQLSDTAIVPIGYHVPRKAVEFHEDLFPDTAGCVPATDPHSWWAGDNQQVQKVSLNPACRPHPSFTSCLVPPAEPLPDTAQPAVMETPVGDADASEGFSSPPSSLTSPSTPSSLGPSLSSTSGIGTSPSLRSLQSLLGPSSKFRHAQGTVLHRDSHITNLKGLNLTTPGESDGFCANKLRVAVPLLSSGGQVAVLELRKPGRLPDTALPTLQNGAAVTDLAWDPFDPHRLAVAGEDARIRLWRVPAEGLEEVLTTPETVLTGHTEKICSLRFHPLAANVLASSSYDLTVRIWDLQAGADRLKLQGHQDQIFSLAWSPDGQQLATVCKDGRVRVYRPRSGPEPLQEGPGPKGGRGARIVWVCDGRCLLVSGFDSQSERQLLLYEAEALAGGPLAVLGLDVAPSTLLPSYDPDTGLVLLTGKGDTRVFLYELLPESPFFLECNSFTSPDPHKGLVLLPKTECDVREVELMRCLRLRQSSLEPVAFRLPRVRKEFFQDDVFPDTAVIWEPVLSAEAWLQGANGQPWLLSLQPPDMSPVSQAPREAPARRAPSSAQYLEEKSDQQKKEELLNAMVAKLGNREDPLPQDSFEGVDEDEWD
Chain of UniProt Q96MX0 (Q96MX0 whole entry, looked up): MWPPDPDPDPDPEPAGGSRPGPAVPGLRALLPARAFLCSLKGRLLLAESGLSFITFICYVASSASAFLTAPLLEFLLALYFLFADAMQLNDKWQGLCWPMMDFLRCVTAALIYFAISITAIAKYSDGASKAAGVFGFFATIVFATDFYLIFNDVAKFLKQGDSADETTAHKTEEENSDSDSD

| Target | log2 fold change [1] | log2 fold change [2] | log2 fold change [3] | log2 fold change [4] | log2 fold change [5] | log2 fold change [6] | log2 fold change [7] | log2 fold change [8] | log2 fold change [9] | log2 fold change [10] | log2 fold change [11] | log2 fold change [12] | log2 fold change [13] | log2 fold change [14] | log2 fold change [15] | log2 fold change [16] | log2 fold change [17] | log2 fold change [18] | log2 fold change [19] | log2 fold change [20] |
| --- | --- | --- | --- | --- | --- | --- | --- | --- | --- | --- | --- | --- | --- | --- | --- | --- | --- | --- | --- | --- |
| CSNK1E (UniProt P49674) | -0.026 | 0.103 | 0.004 | 0.135 | -0.016 | -0.134 | -0.065 | 0.003 | -0.024 | -0.061 | -0.025 | -0.008 | 0.053 | 0.091 | -0.078 | -0.075 | -0.092 | 0.059 | 0.055 | -0.06 |
| CTPS1 (UniProt P17812) | -0.007 | -0.015 | -0.044 | 0.004 | -0.003 | -0.052 | -0.004 | 0.005 | 0.078 | 0.015 | 0.009 | -0.005 | -0.058 | 0.011 | 0.026 | -0.019 | -0.015 | 0.028 | 0.002 | -0.004 |
| CMTM3 (UniProt Q96MX0) | -0.027 | 0.029 | -0.069 | 0.023 | -0.052 | 0.016 | 0.042 | 0.025 | -0.057 | -0.059 | 0.07 | 0.048 | 0.05 | 0.144 | 0.015 | 0.023 | -0.111 | -0.115 | -0.055 | -0.026 |
| DHRS1 (UniProt Q96LJ7) | -0.138 | -0.089 | -0.014 | -0.037 | 0.406 (active) | 0.099 | -0.281 | -0.015 | 0.056 | 0.092 | -0.009 | -0.043 | 0.063 | -0.064 | -0.042 | 0.012 | 0.055 | -0.001 | 0.033 | -0.026 |
| COG4 (UniProt Q9H9E3) | -0.02 | -0.164 | -0.088 | -0.014 | 0.022 | -0.207 | 0.018 | 0.026 | 0.025 | 0.036 | -0.038 | -0.01 | -0.093 | 0.008 | 0.048 | -0.047 | 0.006 | 0.004 | 0.001 | 0.055 |
| CSNK1A1 (UniProt P48729) | -0.099 | 0.084 | -0.049 | 0.084 | -0.034 | -0.077 | -0.068 | 0.027 | 0 | -0.01 | -0.04 | 0.045 | 0.088 | 0.123 | -0.039 | -0.04 | -0.019 | 0.197 | 0.018 | -0.07 |
| CORO7 isoform 3 (UniProt P57737) | 0.009 | -0.016 | -0.063 | 0.06 | 0.004 | -0.119 | 0.005 | 0.013 | 0.001 | -0.067 | -0.006 | 0.003 | -0.032 | 0.01 | 0.019 | -0.026 | 0.005 | 0.012 | -0.016 | -0.013 |
| CNDP2 (UniProt Q96KP4) | -0.021 | -0.017 | -0.008 | -0.255 (active) | 0.037 | 0.244 (active) | -0.062 | 0.001 | -0.002 | 0.212 | 0.039 | -0.023 | 0.017 | 0.051 | -0.05 | -0.074 | -0.008 | 0.004 | 0.013 | -0.003 |
| DHRS11 (UniProt Q6UWP2) | -0.017 | 0.014 | 0.024 | -0.035 | 0.024 | -0.007 | 0.028 | -0.032 | -0.051 | -0.02 | 0.058 | 0.017 | -0.018 | 0.008 | 0.03 | 0.024 | 0.002 | 0.037 | 0.002 | 0 |
| DLGAP5 (UniProt Q15398) | 0.02 | 0 | -0.016 | -0.029 | -0.005 | 0.049 | -0.014 | 0.001 | -0.008 | 0.04 | -0.013 | 0.029 | -0.036 | 0 | 0.001 | -0.033 | 0.001 | 0.011 | 0.006 | 0.007 |
| CHUK (UniProt O15111) | 0.001 | -0.031 | -0.067 | 0.112 | 0.036 | -0.067 | 0.024 | 0.008 | -0.001 | -0.048 | -0.029 | 0.015 | -0.091 | 0.035 | 0.059 | -0.131 | -0.015 | 0.078 | -0.006 | -0.116 |
| CNOT6L (UniProt Q96LI5) | -0.03 | -0.042 | -0.076 | -0.251 | -0.001 | 0.065 | 0.064 | 0.012 | -0.1 | 0.114 | -0.026 | 0.016 | -0.053 | 0.001 | 0.01 | -0.054 | -0.047 | 0.055 | -0.024 | 0.003 |
| COASY isoform 2 (UniProt Q13057) | -0.01 | 0.021 | -0.084 | -0.072 | 0.004 | 0.009 | -0.022 | -0.007 | -0.043 | 0.029 | -0.043 | -0.015 | -0.071 | -0.023 | 0.069 | -0.078 | 0.012 | 0.041 | -0.023 | -0.046 |
| DOCK10 (UniProt Q96BY6) | -0.025 | -0.024 | -0.461 | -0.641 (active) | 0.003 | 0.231 | 0 | 0.137 | -0.226 | 0.379 | -0.046 | -0.008 | -0.086 | -0.081 | 0.025 | -0.636 (active) | -0.129 | -0.011 | 0.029 | -0.086 |
| DES (UniProt P17661) | -0.079 | -0.03 | -0.082 | -0.301 | 0.098 | 0.13 | -0.014 | 0.047 | -0.051 | 0.121 | 0.009 | -0.04 | -0.024 | 0.004 | -0.057 | -0.162 | -0.008 | 0 | 0.041 | 0.034 |
| CSPP1 (UniProt Q1MSJ5) | -0.103 | -0.176 | 0.013 | 0.031 | -0.089 | 0.056 | -0.04 | 0.018 | -0.013 | -0.002 | -0.105 | -0.014 | 0.046 | 0.011 | -0.062 | 0.026 | 0.078 | 0.015 | -0.227 | 0.011 |
